# Compound activity as filed in PubChem BioAssay.
# 12-LOX inh = Primary qHTS assay for inhibitors of human arachidonate 12S-lipoxygenase (ALOX12): Round 2. Polyunsaturated fatty acid lipoxygenase ALOX12 (Homo sapiens), P18054. purified 12hLO, xylenol orange hydroperoxide absorbance. Potency, µM (top dose mostly 108 µM), for the others: at the top dose activity change, negative = inhibition, most hits filed as inhibitors. 580,000 compounds, 1.1% hits. AID 1671190, 2021; further: on the % scale 0 is the no-effect control and ±100 the full control effect
#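 Purified human 12hLO (150 nM final) in 25 mM Hepes, 0.01% Triton X-100, pH 7.0 was preincubated 15 min at room temperature with compound. Then 40 uM arachidonic acid was added, 30 min. Hydroperoxide was read by Fe-XO absorbance ratio 573/405 nm.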
# Sfp inh = qHTS Assay for Inhibitors of Bacillus subtilis Sfp phosphopantetheinyl transferase (PPTase); 4'-phosphopantetheinyl transferase ffp (Bacillus subtilis), Q9F4F7; Biochemical Sfp PPTase activity, qHTS; Potency, µM, for inactives: largest response in the series, negative = inhibition, actives largely listed as inhibitors; 310,000 compounds, 3.5% hits; AID 1490, 2009;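 further: the enzyme is Sfp with the accession as filed and its product quenches rhodamine fluorescence; 0% = enzyme reaction without inhibitor and -100% = no enzyme wells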
#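 After 15 min at room temperature with compound, 15 nM Sfp received 5 uM rhodamine-CoA plus 12.5 uM BHQ-2-ybbR (50 mM Hepes pH 7.6, 10 mM MgCl2). Rate came from the fluorescence difference over 30 min, ex 525/em 598 nm.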
# HP1b chromo inh = HTS for Inhibitors of HP1-beta Chromodomain Interactions with Methylated Histone Tails; Chromobox protein homolog 1 (Homo sapiens), P83916; AlphaScreen HP1-beta / biotin-H3K9me3 peptide binding; Potency, µM (doses to about 114 µM), without a hit: at the top dose activity change, negative = inhibition, actives largely listed as inhibitors; 390,000 compounds, 0.56% hits; AID 540317, 2011; further: nearly all actives have a fitted effect of over 70% in size
#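 HP1-beta protein (50 nM final) preincubated 30 min at room temperature with biotinylated H3(1-18)K9me3 peptide (50 nM) in PBS pH 7.4, 0.01% Tween-20, then compound added for 30 min. AlphaScreen streptavidin donor/nickel chelate acceptor beads (10 ug/mL final), 30 min dark, luminescence read.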
# JMJD2A Tudor = qHTS Assay for Inhibitors of JMJD2A-Tudor Domain | AlphaScreen JMJD2A-Tudor / H3K4me3 peptide binding | Lysine-specific demethylase 4A (Homo sapiens), O75164 | 390,000 compounds, 4.4% hits | Potency, µM (highest dose often 114 µM), for the others: at the top dose activity change, negative = inhibition, most hits filed as inhibitors; further: on the % scale 0 is the no-effect control and ±100 the full control effect; nearly all actives have a fitted effect of over 50% in size
# G9a block = qHTS Assay for Inhibitors of Histone Lysine Methyltransferase G9a. AID 504332, 2011. 350,000 compounds, 8.8% hits. G9a H3K9 monomethylation, AlphaScreen, 2 h. Potency, µM (highest dose often 102 µM), inactives show top-dose activity, negative = inhibition, usual class: inhibitors; further: on the % scale 0 is the no-effect control and ±100 the full control effect; nearly all actives have a fitted effect of over 75% in size
#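 Step 1: enzyme (final 20 nM) with compound, 15 min RT. Step 2: substrate peptide 500 nM and SAM 20 uM, 2 h RT. Step 3: anti-H3K9me1 antibody and AlphaScreen beads, 10 min, then plate read.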
# BAZ2B inh = qHTS Assay for Inhibitors of BAZ2B; Bromodomain adjacent to zinc finger domain protein 2B (Homo sapiens), Q9UIF8; AID 504333, 2011; 360,000 compounds, 4.4% hits; AlphaScreen BAZ2B-H3K14Ac peptide displacement; Potency, µM (top dose mostly 114 µM), for inactives: at the highest dose activity change, negative = inhibition, usual class: inhibitors; further: on the % scale 0 is the no-effect control and ±100 the full control effect; nearly all actives have a fitted effect of over 60% in size
#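 Multi-concentration screen (max 110 uM) measuring displacement of acetylated histone H3 peptide from BAZ2B by AlphaScreen, using 50 nM protein, 50 nM peptide and 10 ug/mL streptavidin donor plus Ni-chelate acceptor beads.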
# Starred values were filed as active, the others as inactive; i = inactive; ? = inconclusive; . = no result shown; [ ] = dose if it differs, or a comment. Rows were chosen to be rich in hits. Some 8.7% of all compounds tested hit in one or more screens of this group. The call rests on the fitted dose curve; in most records, active means well fitted curve in the direction sought with a large enough effect; inconclusive means small, poorly fitted or top-dose-only effect, or another doubt; inactive means no such curve, though single readings can be large; an effect the other way counts as inactive or inconclusive. Potency means the concentration at half of the fitted maximal effect.
SMILES,12-LOX inh,Sfp inh,HP1b chromo inh,JMJD2A Tudor,G9a block,BAZ2B inh
CN(C)C(=O)CSc1nnc(-c2ccncc2)n1Cc1ccco1,2%,-3%,43%,-12%,6%,30%
COC(=O)c1ccc2c(=O)n(Cc3ccc(C(=O)NCCCN4CCOCC4)cc3)c(=S)[nH]c2c1,7%,10%,25%,-16%,?,-14%
Cc1cc(C)n(CC(O)COCc2ccccc2)n1 (stereo not drawn),-3%,0%,28%,-13%,-20%,7%
Cc1ccc(C2CC2c2n[nH]c(=S)n2-c2ccc(Cl)cc2)cc1 (stereo not drawn),?,20%,-5%,-14%,22µM*,-35%
COc1cccc(CN2CCCCCC2c2cccs2)c1OC (stereo not drawn),-5%,.,.,.,.,.
Cc1ccc(-c2ccc(CCC(=O)O)n2-c2cccc(C)c2C)cc1,-19%,.,-24%,35µM*,14µM*,45µM*
CC(=NNC(=S)Nc1cccc(Cl)c1)c1ccccn1,?,.,?,25µM*,.,.
O=C(c1ccn[nH]1)N1C[C@@H](COCC2CC2)[C@H](c2ccccn2)C1,-6%,.,.,.,.,.
Cc1cc(OCC(=O)OCC(=O)N(C)c2c(N)n(Cc3ccccc3)c(=O)[nH]c2=O)ccc1Cl,-18%,.,44%,-12%,6.3µM*,-4%
CCNC(=O)NCCc1ncc(C)n1Cc1ccc(F)cc1,47%,.,.,.,.,.
O=C(CC12CC3CC(CC(Br)(C3)C1)C2)NC1CCCC(C(F)(F)F)C1 (stereo not drawn),-33%,.,.,.,.,.
O=C(CN1CCCCCC1)Nc1ccc(Br)cc1,6%,3%,24%,-1%,-8%[12.7 µM],8%
Cc1ccsc1CN(C)CC(=O)Nc1ccc([N+](=O)[O-])cc1Cl,-10%,-1%,?,-29%,40µM*,-33%
C=C(C)C(=O)/C=C/C=C/c1ccccc1,.,15%,.,.,.,.
Cc1nc(-c2c3n(c(=O)n(CC(=O)Nc4cccc(F)c4)c2=O)CCCC3)no1,-3%,.,.,.,.,.
c1ccc(C2CSc3ccccc3N2)cc1 (stereo not drawn),-3%,56µM*,-12%,?,8.9µM*,?
O=C(Nc1ccc2c(c1)ncn2C1CCCCC1)c1ccco1,0%,-18%,45%,-6%[57.1 µM],32µM*,-8%
[O-]c1n[n+](-c2ccc(Cl)cc2Cl)cc2ccccc12,-8%,-12%,-4%,-18%,?,-17%
Cn1cccc1C(=O)NC(=O)CSc1cccc[n+]1[O-],0%,?,13%,-10%,28µM*,-37%
CC1(C)CC(NC(=S)Nc2cccc(F)c2)CC(C)(C)N1,-10%,.,.,.,.,.
CC(=O)Nc1ccc(C(=O)OCC(=O)Nc2ccc(N3CCOCC3)cc2)cc1,5%,15%,40%,-13%,?,-6%
Cc1c(-n2cc(C(=O)O)c(=O)c3cc(F)c(N4CCCC4)c(F)c32)c(=O)n(-c2ccccc2)n1C,?,-8%,25%,-2%,56µM*,-4%
Fc1ccc(-c2cnc3n2C[C@H](CNC2CCOCC2)OC3)cc1,38%[176 µM],.,.,.,.,.
CCc1cccc(NC(=O)CN2C=C(C(=O)OC)C(C)=NS2(=O)=O)c1,7%,.,.,.,.,.
COc1ccc2c(c1)OCC(CNC(=O)c1ccc(N3CCN(C)CC3)cc1)C2 (stereo not drawn),14%,.,.,.,.,.
SMILES,12-LOX inh,Sfp inh,HP1b chromo inh,JMJD2A Tudor,G9a block,BAZ2B inh
Cc1cc(C(=O)Nc2cccc(-c3nc4ccccc4o3)c2)ccc1[N+](=O)[O-],6%,.,.,.,.,.
COc1ccc(NS(=O)(=O)c2cc(NC(=O)c3cccnc3Cl)ccc2N2CCCC2)cc1,?,9%,17%,?,45µM*,-30%
COCCn1c(=O)[nH]c2cc(C(=O)Nc3nnc(C)s3)ccc21,-10%,-9%,-3%,-12%,79µM*,3%
CCCc1c(C(=O)Nc2ccc(C(F)(F)F)cc2)cnn1-c1ccccc1,?,7%,43%,-6%,33%,2%
COc1ccc(C(C)=O)cc1COc1ccc(F)cc1,2%,-2%,132%,28%,42%,-1%
CC(=O)c1ccc(OCc2cn(CC(=O)c3ccc(O)cc3)nn2)cc1,?,.,25%,?,.,.
COc1ccc(-c2c3c(=O)n(C)c(=O)n(C)c3cn2-c2ccc(O)cc2)cc1,12%,-6%,?,-32%,-5%[12.7 µM],79µM*
COc1cccc(C(=O)N2CCC(c3n[nH]c(=O)n3-c3ccccc3)CC2)c1OC,-2%,.,.,.,.,.
CN(C)CCCN(C(=O)CCc1ccccc1)c1nc2ccc(Cl)cc2s1,?,?,7%,-12%,?,?
O=C(N/C(=C\c1ccco1)C(=O)N1CCOCC1)c1ccco1,0%,28µM*,20%,-6%,32µM*,4%
COC1CCN(c2cc(-c3ccsc3)nc3c(C)noc23)CC1,5%[176 µM],.,.,.,.,.
Cc1ccc(O)c(-c2cc3ccccc3[nH]2)c1,?,-10%,?,?,?,45µM*
CCCn1nnc(NC(=S)NC(=O)c2ccc(-c3ccc(Br)cc3)o2)n1,-7%,-26%,17%,-29%,?,-13%
CN1CCCCCCN(C(=O)C2CC2)[C@H]2CCC[C@H]2C1=O,34%,.,.,.,.,.
CCc1cccc(OCCOCCN2CCCC2)c1,?,-4%,?,10µM*,10µM*,79µM*
C/C(=N\NC(=O)c1ccc(Cl)cc1)c1cccnc1,-1%,-2%,-18%,-20%,7%,-1%
COc1ccc(NC(=O)CN(C)C(=O)c2cn(-c3ccccc3)nc2-c2ccc(F)cc2)cc1,i,.,9%,-13%,-17%[12.7 µM],-3%
